From PubChem
CBFb-RUNX1 inh: CBF-beta/RUNX1 interaction disruption | AlphaScreen CBFb-His/RUNX1-biotin binding, biochemical | Potency, µM (doses to about 59.8 µM), inactives show at the top dose activity, negative = inhibition, usual class: inhibitors | 230,000 tested, under 10 active; also: % of control where 0% means no effect
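AlphaScreen binding: CBFb-His and RUNX1-biotin (30 nM each) preincubated 20 min, compound added for 15 min, then nickel and streptavidin beads for 90 min, all at room temperature. Disruption of the interaction by any mechanism counts as activity.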
TRHR agonist: agonists of human TRH receptor; hit rate 0.18% among 360,000; TRHR cells, calcium flux fluo-8, FDSS agonist mode; activation, % at 2 µM; in the data active = activation above about 30%; also: 0% is about no effect
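Steps: seed TRHR cells overnight; add fluo-8 no-wash Ca dye, RT 30 min–1.5 h; record 10 s baseline; pin-transfer compounds; monitor fluorescence 1 cycle/s for the agonist window. Calcium increases flag candidate agonists.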
IL-2 act: activators of IL-2. AID 652025. IL-2 activation reporter assay, cell-based qHTS; stimulated with anti-CD3/CD4/CD28 beads; in transgenic mouse T cells. hit rate 0.065% among 360,000. activation, % (series mostly up to about 46 µM); in the data active = activation above about 50%; inconclusive = mostly about 30% to 49%; also: 0% is about no effect
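Readout: EGFP and DsRed signals by fluorescent plate cytometry. Unstimulated transgenic mouse T cells received compound 60 min before antibody-bead stimulation, then incubated 18 h at 37 degrees C.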
Epigenetic derep: regulators of epigenetic silencing causing reporter derepression in mouse cells; murine LDR cells, GFP reporter derepression, 30 h; Potency, µM (titrated, usually from 53.9 µM), inactives show at the highest dose GFP activation, usual class: activators; hit rate 0.2% among 280,000; also: potency is read from the fitted curve at half-maximal effect; % of control where 0% means no effect; nearly all actives have a fitted effect of over 60% in size
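In this reporter-derepression format, murine cells bearing a silenced integrated CMV-GFP locus incubate with test compound (30 h, 37 C), then are washed and imaged; fluorescent objects of 20–120 um count as induced cells.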
TRHR PAM: allosterically enhances the human TRH receptor. enhancement, % at 2 µM. P34981. TRHR cells, fluo-8 calcium fluorescence, EC20 TRH enhancement. hit rate 0.66% among 360,000; in the data active = enhancement above about 30%; also: 0% is about no effect
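Enhancer read-out: after compound pinning and an initial kinetic agonist-mode read, an EC20 of TRH (10 nM final) was injected and fluo-8 calcium signal (Ex 480/Em 530) followed at 1 s/cycle for 100 cycles in TRHR-expressing cells.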
MBNL1 CUG block: blocks human MBNL1 binding to CUG repeat RNA; AID 2675; TR-FRET MBNL1-His/biotin-(CUG)12 binding, 665/545 ratio; Q9NR56; hit rate 0.036% among 280,000; Potency, µM (top dose mostly 57.5 µM), for inactives: top-dose activity change, negative = inhibition, most hits filed as inhibitors; active = well fitted inhibition curve with a large enough effect in the signal ratio, with a control signal flat, not every such curve was filed as active; inconclusive = small, poorly fitted or top-dose-only effect, or effect the other way, or a change in a side signal; inactive = no such curve, though single readings can be large or run the other way; the % refers to the signal ratio; also: potency is read from the fitted curve at half-maximal effect; % is scaled to controls: 0 for no effect and ±100 for the full control effect
Target sequence (Q9NR56 whole entry, looked up): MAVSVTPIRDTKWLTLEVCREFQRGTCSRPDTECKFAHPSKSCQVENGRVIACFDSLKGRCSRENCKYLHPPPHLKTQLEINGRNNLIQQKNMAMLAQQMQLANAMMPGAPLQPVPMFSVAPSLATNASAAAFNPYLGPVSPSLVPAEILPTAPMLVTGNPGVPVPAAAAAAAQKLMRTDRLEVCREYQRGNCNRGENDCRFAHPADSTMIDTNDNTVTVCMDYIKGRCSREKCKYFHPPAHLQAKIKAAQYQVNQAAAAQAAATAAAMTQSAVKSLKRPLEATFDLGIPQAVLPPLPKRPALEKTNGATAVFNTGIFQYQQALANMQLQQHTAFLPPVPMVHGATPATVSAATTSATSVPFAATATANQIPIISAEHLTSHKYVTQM
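Compound titration spanned 92 nM–58 uM against the MBNL1-His/biotin-(CUG)12 complex. After 60 min at room temperature with 5 nM streptavidin-XL665 and 0.055 ng/ul terbium anti-His, ratiometric 665/545 nm emission (Ex 340 nm) normalized to controls.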
* hit, by the source's call; ? = inconclusive; nt = not tested or not shown; [ ] = remark or other dose. Sampled rows, rich in hits. Any-hit rate of the full collection: about 0.88%. Unless noted, calls follow the shape of the dose curve; as a rule, active = well fitted curve in the direction sought with a large enough effect; inconclusive = small, poorly fitted or top-dose-only effect, or another doubt; inactive = no such curve, though single readings can be large; an effect the other way counts as inactive or inconclusive.

SMILES	CBFb-RUNX1 inh	TRHR agonist	IL-2 act	Epigenetic derep	TRHR PAM	MBNL1 CUG block
CCOc1cc(C(=O)OCC(=O)c2cc(C)n(CC3CCCO3)c2C)ccc1OCC(=O)N1CCOCC1 (stereo unspecified)	-11%	2	-2	0%	38*	-1%
CCn1c2ccccc2c2cc(NC(=O)c3ccc(Br)o3)ccc21	?	6	1	14µM*	-1	10%
COc1cc(/C=C/C(O)=C/C(=O)/C=C/c2ccc(O)cc2)ccc1O	nt	104*	1	nt	3	nt
COc1cccc(-c2nnc(NC(=O)c3cccc(F)c3)o2)c1	2%	0	-1	5%	33*	1%
CC(C)N1CCc2c(sc(NC(=O)c3cc(-c4cccs4)nc4ccccc34)c2C(N)=O)C1	7%[2.36 µM]	27	-2	18µM*	10	?
CC(=O)Nc1sc(N/N=C\c2ccccc2F)nc1-c1cccs1	-1%	0	-3	0%	36*	11%
O=C(COC(=O)C1(c2ccccc2F)CCCC1)NCc1ccc2c(c1)OCO2	0%	0	65*	0%	-4	-6%
Cc1cc2c(n1-c1ccc(C(=O)NCc3ccc(OC(C)C)cc3)cc1)CCCC2	nt	-1	nt	?	-18	nt
Cc1cccc(NS(=O)(=O)c2cc3c4c(c2)CC(=O)N4CCC3)c1C	nt	0	0	nt	-6	-1%
CC(C)CC(C(=O)NCCc1ccccc1)N1Cc2ccccc2C1=O (stereo unspecified)	nt	0	nt	0%	-10	nt
O=C(O)c1ccc(NC(=S)NC(=O)c2cncc(Br)c2)cc1	nt	1	-1	nt	34*	2%
O=C1c2cccc3c([N+](=O)[O-])ccc(c23)C(=O)N1c1ccccn1	-5%	-1	0	1%	4	?
Cc1cccc(NS(=O)(=O)c2cc(C(=O)NCCC3=CCCCC3)ccc2Cl)c1	1%	1	-2	-1%	35*	6%
Cc1cc(-c2nnc(SCc3ccccn3)o2)no1	-1%	-1	1	-1%	31*	-1%
COc1cccc(CNC(=O)CCC2CCCN(C/C=C/c3ccccc3OC)C2)c1 (stereo unspecified)	4%	1	2	-3%	1	7%
COc1ccc(NC(=S)NC(=O)c2ccc3c(c2)OCCO3)cc1	nt	nt	-4	nt	nt	nt
CC1(C)OC(=O)C(=CNNc2c(Cl)cc(Cl)cc2Cl)C(=O)O1	-2%	-1	-1	-2%	31*	-6%
Cn1cc(S(=O)(=O)c2cccc(Cl)c2)c(=O)c2cc(F)c(N3CCN(c4ccc(F)cc4)CC3)cc21	nt	0	nt	1%	3	nt
C=C(C)C1CC=C(C)/C(=N/NC(=O)c2cccc([N+](=O)[O-])c2)C1 (stereo unspecified)	0%	-1	0	-1%	37*	?
Cc1cccc(NC(=O)CSc2nnc(C3CC3)n2CC2CCCO2)c1C (stereo unspecified)	nt	0	0	nt	-7	-1%
CCCN(C(=O)c1cc2c(Cl)nc3ccccc3c2s1)c1cccc(C)c1	nt	1	nt	0%	40*	nt
O=C(NCCc1csc2nc(-c3ccccc3F)nn12)c1ccccc1C(F)(F)F	nt	0	nt	4%	1	nt
O=C(NC(=S)Nc1ccc(F)cc1)c1ccc2c(c1)OCCO2	-1%	1	0	0%	33*	0%
COc1ccc(CC(=O)OCC(=O)NC(=O)NC2CCCCC2)cc1	8%	0	-1	0%	39*	-4%
Cc1ccnc(N2CCCC(C(=O)NCc3cccs3)C2)n1 (stereo unspecified)	-4%	0	-1	-1%	9	-5%
SMILES	CBFb-RUNX1 inh	TRHR agonist	IL-2 act	Epigenetic derep	TRHR PAM	MBNL1 CUG block
O=C(/C=C/c1ccc(F)cc1)NC(=S)N1CCN(Cc2ccccc2)CC1	-8%	0	0	-1%	-3	2%
CCOC(=O)Cn1nc(C)cc1NC(=O)c1ccncc1	8%	0	1	0%	34*	-3%
CCSc1cc(N2CCCC2)nc(-c2ccc(C)cc2)n1	-12%	-1	0	0%	3	?
CCOc1ccc(N2C(=O)S/C(=C\c3cccn3C)C2=O)cc1	-12%	0	1	-1%	-5	30%
CCCn1c(=N)c(C(=O)NCc2cccnc2)cc2c(=O)n3ccccc3nc21	nt	-1	nt	-1%	-3	nt
CCc1ccc(NC(=O)C2CCN(S(C)(=O)=O)CC2)cc1	2%	0	56*	0%	-2	-3%
COC(=O)c1ccc2c(c1)C(=O)/C(=C/c1ccc(O)cc1)O2	11%	31*	16	2%	-6	?
CCSc1nnc(NC(=O)C(C)Sc2nc3ccccc3[nH]2)s1 (stereo unspecified)	-10%	0	0	-1%	36*	-2%
CCOCCc1nn2c(=O)cc(COC(=O)c3ccc(NC(=O)c4ccc(F)cc4)cc3)nc2s1	nt	-1	nt	-3%	12	nt
COc1cccc(NC(=O)Cn2c(=O)n(CCCCC(=O)NCc3ccccc3Cl)c(=O)c3ccccc32)c1	nt	0	nt	2%	3	nt
COc1ccc(C2=C/C(=C/c3cccnc3)C(=O)O2)cc1OC	15%	45*	0	-1%	2	?
CC(=O)c1cccc(N(CC(=O)Nc2ccccc2C(=O)N2CCCC2)S(C)(=O)=O)c1	nt	0	-3	nt	55*	-10%
COc1ccc(-c2nc(C#N)c(NCc3ccccc3Cl)o2)cc1	10%	1	0	-1%	9	2%
O=C(OCc1ccccc1)C1CCCN1C(=O)c1cccs1 (stereo unspecified)	2%	-1	1	-1%	39*	-2%
CCOCCCNc1nc2c(C)cccn2c(=O)c1/C=C1\SC(=S)N(C(C)CC)C1=O (stereo unspecified)	0%	21	18	3.2µM*	2	2%
CCOc1ccc2c(C)nc(NC3=NC(C)(C)C=C(C)N3)nc2c1	1%	0	4	-1%	8	-3%
CCn1c(/C=C/c2ccccc2[N+](=O)[O-])nc2ccccc2c1=O	-24%	-1	3	7%	40*	nt
Cc1csc(NC(=O)CSc2nc3ccccc3c3c2CCCC3)n1	-3%	2	-3	-1%	36*	6%
Cc1cccc(N2CCN(CCCNc3ncnc4onc(-c5ccc(Cl)cc5)c34)CC2C)c1 (stereo unspecified)	nt	0	nt	-1%	4	nt
CN(C)c1ccc(CNS(=O)(=O)c2ccc(-c3cc(C(F)(F)F)on3)s2)cc1	nt	0	nt	0%	3	nt
COc1ccc(C2c3ccc(O)cc3Oc3ncn4nc(-c5ccco5)nc4c32)cc1OC (stereo unspecified)	1%	1	-2	22µM*	-4	nt
COc1ccccc1C(=O)N1CCN(Cc2ccc3c(c2)OCO3)CC1	-3%	0	-3	4%	1	5%
